Laboratory results reported in PubChem BioAssay AID488969 (Vanderbilt High Throughput Screening Facility, 2010).
In all, about 110,000 compounds were measured (“z-score”: median about -0.1, highest 2% from about 2 on). The list comes from a sample in which the highest values are over-represented; it also holds similar structures and randomly drawn compounds. Activity calls are given as the source filed them.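 Rule for the calls: active = z-score in the third read window above 3 or below -3; inactive = the rest.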

What follows are compounds tested against Metabotropic glutamate receptor 8 (Rattus norvegicus) (UniProt P70579) (assay: rat mGluR8 modulators via GIRK flux, primary screen, cell-based, thallium flux, HTS (AID 488969)). Conditions: HEK293 rat mGluR8, GIRK (G protein-gated inwardly rectifying potassium channel) thallium flux, FluoZin2; at 10 µM; stronger effect = higher value; submaximal glutamate (EC20) added with thallium.
Sequence of Metabotropic glutamate receptor 8 (Rattus norvegicus) (P70579 whole entry, looked up): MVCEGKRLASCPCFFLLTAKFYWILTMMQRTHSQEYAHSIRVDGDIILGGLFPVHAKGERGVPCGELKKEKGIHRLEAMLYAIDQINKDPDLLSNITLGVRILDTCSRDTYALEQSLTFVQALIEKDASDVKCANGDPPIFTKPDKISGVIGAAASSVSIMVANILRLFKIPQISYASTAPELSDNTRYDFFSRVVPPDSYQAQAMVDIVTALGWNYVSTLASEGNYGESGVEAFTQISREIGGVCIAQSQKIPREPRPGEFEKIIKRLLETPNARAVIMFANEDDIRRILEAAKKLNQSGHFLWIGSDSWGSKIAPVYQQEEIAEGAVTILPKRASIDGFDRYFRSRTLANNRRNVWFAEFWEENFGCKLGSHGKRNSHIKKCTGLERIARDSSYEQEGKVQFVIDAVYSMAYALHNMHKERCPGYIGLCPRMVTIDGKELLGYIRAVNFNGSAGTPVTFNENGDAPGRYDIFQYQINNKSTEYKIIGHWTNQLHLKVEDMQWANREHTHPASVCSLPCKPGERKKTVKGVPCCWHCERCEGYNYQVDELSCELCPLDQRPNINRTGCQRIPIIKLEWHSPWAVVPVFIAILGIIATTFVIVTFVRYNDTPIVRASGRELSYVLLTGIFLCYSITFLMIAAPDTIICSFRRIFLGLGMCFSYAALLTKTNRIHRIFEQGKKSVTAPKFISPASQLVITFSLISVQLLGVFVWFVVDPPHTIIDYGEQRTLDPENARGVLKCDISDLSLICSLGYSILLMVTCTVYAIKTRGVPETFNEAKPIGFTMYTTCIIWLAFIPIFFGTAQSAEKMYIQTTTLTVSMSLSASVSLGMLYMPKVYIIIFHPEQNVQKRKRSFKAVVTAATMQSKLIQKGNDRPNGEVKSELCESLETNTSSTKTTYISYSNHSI

| SMILES | z-score |
| --- | --- |
| O=C(Cc1ccccc1)N/N=C/c1ccc(OC(=O)/C=C\c2ccco2)cc1 | -0.0554 |
| CCCn1c(SCC(=O)NC2CCCCC2C)n[nH]c1=O (centres undefined) | 0.79 |
| CC(C)(C)c1ccc(-c2nc(-c3ccncc3)no2)cc1 | -0.17 |
| COc1cc(NCCCCCCCN)c2ncccc2c1 | 2.78 |
| CCN(CCO)c1ncnc2c1sc1nc(CC(C)C)c3c(c12)CC(C)(C)OC3 | -0.758 |
| O=C1CC(c2ccc3c(c2)OCO3)C2=C(CCCC2=O)N1 (centres undefined) | -0.2 |
| CC1(C)COC(c2cc([N+](=O)[O-])ccc2Cl)=N1 | -0.41 |
| CC(C)(C)NC(=O)CSc1nccn1Cc1ccccc1 | 0.488 |
| Cc1ccccc1C(=O)N1CCN(c2ccc([N+](=O)[O-])c(NCc3cccnc3)c2)CC1 | -0.418 |
| O=S(=O)(Nc1cc(Cl)ccc1N1CCCCC1)c1cccs1 | 7.03 (active) |
| CCc1ccc2[nH]c(=O)c(CN(CCN(C)C)C(=O)Nc3ccccc3)cc2c1 | -0.0486 |
| COc1cccc2sc(Nc3nc(-c4ccccn4)cs3)nc12 | 5.31 (active) |
| O=C1CCSc2ccc(Cl)cc2N1Cc1ccccc1 | -0.321 |
| COc1ccc(C(=O)CSc2nnc(-c3ccc(C)cc3)o2)cc1 | 2.18 |
| O=C(NN1c2ccccc2CCc2ccccc21)c1ccccc1Br | -0.0618 |
| C=C(C)C1CC=C(C)/C(=N/NC(=O)CNc2ccc(OCC)cc2)C1 (centres undefined) | 1.99 |
| COCCNC(=O)CN(C(=O)CCC(=O)Nc1cc(C)on1)c1cccc(C)c1C | -0.171 |
| COc1ccc(OC)c(NC(=O)CSc2nc3c(c(=O)n(C)c(=O)n3C)n2C)c1 | -1.15 |
| CCCc1nc(SCC(=O)N2CCC(Cc3ccccc3)CC2)c2c(=O)n(C)c(=O)n(C)c2n1 | 1.98 |
| CCOC(=O)c1cnc2c(C#N)c(C)nn2c1C | 0.0622 |
| O=C(Cn1c(SCc2ccccc2)nc2ccccc21)N1CCOCC1 | -0.096 |
| COc1ccc(NC(=S)NCCc2ccc(Cl)cc2)c(OC)c1 | 0.319 |
| COc1ccc(NC(=O)/C(Cl)=C(/Cl)S(=O)(=O)Cc2ccc(C)cc2)cn1 | -0.418 |
| CC1CCCCC1n1c(=S)[nH]c2ccccc2c1=O (centres undefined) | 16.2 (active) |

| SMILES | z-score |
| --- | --- |
| Cc1ccc(NC(=O)COn2nnc3ccc(S(=O)(=O)N(C)C)cc32)cc1F | 3.29 (active) |
| C=CCOc1cccc(C2/C(=C(/O)c3ccc(Cl)cc3)C(=O)C(=O)N2CCN2CCOCC2)c1 (centres undefined) | -0.349 |
| COC(=O)NC(=S)Nc1ccc(Oc2ccc(Cl)cc2Cl)c(Cl)c1 | 3.69 (active) |
| CC1Cc2cc(/C(O)=C3/C(=O)C(=O)N(CCCn4ccnc4)C3c3ccco3)ccc2O1 (centres undefined) | -0.193 |
| O=C(NCCCc1ccccc1)Nc1cccc(Cl)c1 | 2.01 |
| COc1ccc(CCNC(=O)c2c(-c3ccccc3Cl)noc2C)cc1 | 0.099 |
| CCCn1nnnc1NC(=O)c1ccc2ccccc2c1 | 8.08 (active) |
| N=c1n(Cc2ccccc2)c2ccccc2n1CC(O)COc1ccccc1 (centres undefined) | 0.257 |
| C=C(C)C1CC=C(C)/C(=N/NC(=O)CNc2ccc(C)cc2C)C1 (centres undefined) | -0.284 |
| O=S(=O)(Nc1ccc(N2CCOCC2)cc1)c1ccc(Cl)s1 | -0.104 |
| Cc1ccc(CSc2ncnc3c2cnn3-c2ccc(C)cc2)cc1 | 1.75 |
| Cc1ccc(C)c(NC(=S)N2CCC(c3nc4ccccc4s3)CC2)c1 | 0.656 |
| Cc1cc(C)c2cccc(NC(=S)NC(=O)c3ccccc3)c2n1 | 0.2 |
| CCC(C)NC(=O)c1ccccc1C(=O)NC(C)CC (centres undefined) | 0.631 |
| CC1=C(C(=O)OCC2CCCO2)C(c2ccc(C)o2)C2=C(CC(c3ccc(N(C)C)cc3)CC2=O)N1 (centres undefined) | -0.22 |
| O=C(NNc1nc2ccccc2s1)c1ccc(F)cc1 | 0.186 |
| Cc1ccccc1OCC(=O)NNC(=S)NC(=O)c1ccco1 | 8.07 (active) |
| CN(C(=O)c1ccccn1)c1nnc(-c2cnccn2)s1 | -0.729 |
| CNC(=O)NC(=O)CSc1nc2ccccc2n1CCOC | -0.465 |
| O=S(=O)(NCCCc1ccccc1)c1ccc(Cl)cc1 | -0.252 |
| CCCN(C(=O)CSc1cc(-c2ccccc2)c2ccc(OC)cc2n1)C1CCS(=O)(=O)C1 (centres undefined) | -0.403 |
| C=CCN1C(=O)C2C(C(=O)NC3CCCCC3)C3C=CC2(O3)C1C(=O)NC1CCCC1 (centres undefined) | -0.014 |
| CCCCN1C2=NCCCN2c2ccccc21 | -0.957 |
| O=C1CN=C(Nc2ccc(Cl)cc2)N1c1ccccc1 | -0.0445 |

| SMILES | z-score |
| --- | --- |
| O=C(NNc1cccc(Cl)n1)c1cccnc1Cl | -0.00142 |
| CC1CCN(CCCCOc2ccc(C(=O)c3ccccc3)cc2)CC1 | 2.47 |
| CCc1ccc(Nc2nnc(SCC(=O)Nc3cccc(S(=O)(=O)NC4=NCCCCC4)c3)s2)cc1 | -0.205 |
| CC(/C=N/NC(=O)c1c(Br)cnn1C)=C\c1ccccc1 | 3.16 (active) |
| CC(C)CCn1c(Oc2ccccc2Cl)nc2c1c(=O)n(C)c(=O)n2C | -0.1 |
| COc1ccc(C)cc1NC(=O)C(=O)NNC(=O)c1ccco1 | 4.89 (active) |
| Cc1ccc(C)n1-c1sc2c(c1C#N)CCCC2 | -0.0485 |
| O=C(COc1ccc(OCc2ccccc2)cc1)NC1CCOC1=O (centres undefined) | -0.0067 |
| Cc1csc(NC(=O)CSc2nnc(-c3cc(C)on3)o2)n1 | 0.301 |
| Cc1ccc(-c2c(C)sc(NC(=O)C3C4CCC(O4)C3C(=O)O)c2C(=O)OC(C)C)cc1 (centres undefined) | 4.99 (active) |
| Cc1ccc(C)c(OCC(O)CN2CCC(CN3C(=O)c4cccc5cccc(c45)C3=O)CC2)c1 (centres undefined) | -0.000796 |
| COc1ccc(/C=C2\N=C(SC)SC2=O)cc1OC | -0.325 |
| Cc1ccc2occ(-c3nn[nH]n3)c(=O)c2c1 | 0.366 |
| O=C(CNC(=O)c1ccccc1F)NCCOc1ccccc1Cl | -0.065 |
| COC(=O)c1sc2nc(-c3ccco3)ccc2c1N | 2.53 |
| CCc1cccc2c(C(=O)COC(=O)/C=C/c3ccc(O)c(OC)c3)c[nH]c12 | 0.418 |
| Cc1nc2ccc(S(=O)(=O)NCC(=O)N3CCCCC3)cc2s1 | -0.09 |
| Nn1c(SCc2ccccc2)nnc1-c1ccccn1 | 0.00631 |
| O=C(Nc1ccccn1)C12CC3CC(C1)CC(C(=O)Nc1ccccn1)(C3)C2 | 0.332 |
| CCCCC(=O)Nc1ccc(Br)cc1C(=O)O | -0.24 |
| CC(=O)/C(=N\Nc1ccccc1Cl)Sc1cccc2cccnc12 | 0.299 |
| COCc1cc(=O)[nH]c(Nc2nc(C)c3ccccc3n2)n1 | -0.43 |
| CN1CCN(c2ccccc2NC(=O)COc2ccccc2)CC1 | -0.109 |
| c1ccc(-c2csc3ncn4nnnc4c23)cc1 | -0.177 |

| SMILES | z-score |
| --- | --- |
| O=C(Nc1ccc(N2CCCC2)c(S(=O)(=O)Nc2cccc(C(F)(F)F)c2)c1)c1cccs1 | -0.233 |
| CCOC(=O)Cc1c(C)nc2cc(-c3ccc(C)cc3)[nH]n2c1=O | 0.0804 |
| CCOC(=O)Nc1nc(C)c(C(=O)N(C)C)s1 | -0.0609 |
| CC(C)c1nc(-c2ccccc2)c(-c2ccccc2)[nH]1 | -0.0702 |
| CCCc1nc2sc3c(=O)n(N)cnc3c2c2c1CCCC2 | -0.191 |
| CCN(CC)c1ccc2cc(-c3nnc(-c4ccncc4)o3)c(=O)oc2c1 | -1.17 |
| O=S(=O)(c1ccc2ccccc2c1)N1CCC(c2nc(-c3ccncc3)no2)CC1 | 0.107 |
| CC1=C(Sc2ccccn2)C(=O)NC(C)(C)C1 | 0.338 |
| COCCNC(=O)CS(=O)Cc1nc(-c2ccc(Cl)cc2)oc1C (centres undefined) | 0.00619 |
| CCCNC(=O)C1CCN(S(=O)(=O)c2ccc(-c3nn[nH]n3)cc2)CC1 | -0.171 |
| Cc1ccc(S(=O)(=O)N(C)CCCC(=O)Nc2cccc3ccccc23)cc1 | -0.456 |
| COC(=O)c1cc(OC)c(OC)cc1NCC(=O)Nc1ccc(OC)c(OC)c1 | -0.419 |
| O=C(NNC(=O)c1cc(-c2ccccc2)n(-c2ccccc2)n1)c1cccc([N+](=O)[O-])c1 | 6.49 (active) |
| CCN(CC)CCCn1c(=S)[nH]c2ccc(Cl)cc2c1=O | 0.0726 |
| COC(=O)c1ccc(C2C(Oc3ccc(OC)cc3)C(=O)N2CCc2ccc(OC)c(OC)c2)cc1 (centres undefined) | -0.234 |
| Cc1cccc(NC(=S)NNC(=O)c2ccc(Br)o2)c1 | 1.14 |
| CN(Cc1nc(-c2ccncc2)no1)S(=O)(=O)c1ccccc1 | 0.00952 |
| Nc1nc(-c2cccnc2)nn1C(=O)COc1ccccc1 | -0.135 |
| Cc1cc(NC(=O)c2cccc(S(=O)(=O)N3CCCCCC3)c2)no1 | 0.223 |
| COC(=O)c1ccccc1NC(=S)NC(=O)c1ccc(C)cc1 | 2.94 |
| CN1C2=C(C#N)C(c3ccccc3)(C(F)(F)F)NC(=O)N2c2ccccc21 (centres undefined) | -0.282 |
| Cc1ccc(C(=O)NC(=S)N2CCN(c3ccc([N+](=O)[O-])cc3)CC2)cc1 | 0.426 |
| CC(C)NS(=O)(=O)c1ccc(CCC(=O)Nc2ccc3c(c2)OCO3)cc1 | -0.224 |
| CC(C)(C)C(=O)CN1C(=O)C2(OCCO2)c2ccccc21 | 0.508 |

| SMILES | z-score |
| --- | --- |
| Cc1occc1C(=O)Nc1cccc(C(=O)O)c1 | -0.0368 |
| O=S(=O)(Cc1ccccc1Cl)CC(O)COc1ccccc1Cl (centres undefined) | -0.273 |
| COc1ccc(N=C2C(=Nc3ccc(OC)cc3)N(c3ccc(OC)cc3)C(=S)N2C)cc1 | -0.0804 |
| N#Cc1cc2c(nc1SCc1ccccc1)CCC2 | 0.359 |
| C=CCNC(=S)NNC(=O)c1cccc(Br)c1 | -0.0521 |
| CNC(=S)N1CCN(c2ccc([N+](=O)[O-])cc2)CC1 | -0.188 |
| O=C1CN(c2ccccc2Cl)C(=O)CN1c1ccccc1Cl | 0.348 |
| COC(=O)c1ccccc1NC(=O)CN(c1ccccc1)S(=O)(=O)N(C)C | -1.07 |
| CCOC(=O)C1=C(NC(=S)NC(=O)c2ccccc2)c2ccccc2CC1C(C)C (centres undefined) | 3.46 (active) |
| CNS(=O)(=O)c1cccc(C(=O)OC2CCCCC2=O)c1 (centres undefined) | 2.06 |
| CC(=O)N(/N=C1\Sc2ccccc2C1=O)c1ccc(C)cc1C | -0.638 |
| CN1C(=O)NC(c2ccccc2)C2=C1CN(Cc1ccccc1)C2=O (centres undefined) | 7.33 (active) |
| Cc1cc(C)nc(Sc2ccc(/C=C(\C#N)C(=O)Nc3ccccc3)o2)n1 | -0.125 |
| O=C(NNc1nc(-c2ccccc2)cs1)c1ccccc1 | -1.53 |
| N#Cc1ccccc1CSc1ccc(-c2nc3ccccc3[nH]2)cn1 | -0.154 |
| Cn1sc(NC(=O)c2ccc(Cl)cc2)nc1=O | 0.266 |
| O=C(N/N=C/C1CCCCC1)c1cc(Cl)ccc1O | 0.618 |
| O=C(CSc1ncnc2sc3c(c12)CCCC3)N1CCC(c2noc3ccc(F)cc23)CC1 | 0.658 |
| CC(C)N=c1scc(-c2ccco2)n1/N=C/c1ccc(O)c(O)c1 | 1.68 |
| CCOC(=O)Nc1ccc([N+](=O)[O-])cc1C | 0.0184 |
| CCNc1nc(NCC)nc(C(=O)Nc2ccccc2)n1 | -0.0479 |
| COc1ccc(OC)c(N(CC(=O)NCc2cccnc2)S(C)(=O)=O)c1 | 0.361 |
| CC1(C)Cc2nc(NCCCO)c(C#N)cc2CO1 | 2.93 |
